# Screening results from PubChem.
# Only some compounds are listed: those with a hit (about 31% of all), similar ones and a draw of the others.
# PLAP activator: human PLAP activation; activation fold at 20 µM; purified PLAP enzyme, luminescent substrate read-out; stronger effect = higher value; P05187; 96,000 tested, 1.2% active; in the data active means activation fold above about 2
# CYP2C19 inhib: inhibitors of human CYP2C19. P33261. CYP2C19 Supersomes, luciferin-H EGE luminescence, 30 min. inhibition, % at 5 µM. 96,000 tested, 21% active. AID 778;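 active means CYP2C19 inhibition above a set limit at 5 µM in the primary screen, cut at about 50% in these data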;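 further: plate controls were negative control wells for no effect and 2.5 mM tranylcypromine positive control for full effect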
# CYP2C9 act: activators of human CYP2C9; P11712; recombinant CYP2C9, luciferin-H conversion, luminescence; stronger effect = higher value; factor 1 = untreated enzyme, 0 = blocked; activation factor at 5 µM; 96,000 tested, 1.4% active;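 active means activation factor of 2 or more for CYP2C9 at a 5 µM dose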;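 further: 0 = sulfaphenazole-blocked wells and 1 = vehicle-only wells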
# Target sequence (P11712 whole entry, looked up): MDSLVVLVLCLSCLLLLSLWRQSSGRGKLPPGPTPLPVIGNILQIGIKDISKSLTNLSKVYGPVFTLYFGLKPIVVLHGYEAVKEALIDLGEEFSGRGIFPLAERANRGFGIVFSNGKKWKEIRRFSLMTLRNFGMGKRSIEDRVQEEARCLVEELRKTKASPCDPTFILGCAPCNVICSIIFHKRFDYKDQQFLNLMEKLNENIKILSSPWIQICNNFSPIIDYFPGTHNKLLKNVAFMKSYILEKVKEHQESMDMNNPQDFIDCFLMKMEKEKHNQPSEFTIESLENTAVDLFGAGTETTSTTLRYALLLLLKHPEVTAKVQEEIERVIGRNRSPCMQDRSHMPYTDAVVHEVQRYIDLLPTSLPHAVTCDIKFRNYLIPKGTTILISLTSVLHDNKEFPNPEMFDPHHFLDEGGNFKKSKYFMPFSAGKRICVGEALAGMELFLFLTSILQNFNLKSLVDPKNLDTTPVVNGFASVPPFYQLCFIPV
# CYP2C19 activ: increases human CYP2C19 enzyme activity; P33261; recombinant CYP2C19, luciferin-H EGE luminescence; stronger effect = higher value; 0 = fully inhibited enzyme, 1 = untreated enzyme; activation factor at 5 µM; 96,000 tested, under 10 active; AID 1025;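 active means activation factor of at least 2 at 5 µM in the primary screen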;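 further: 0 = wells with 2.5 mM tranylcypromine and 1 = vehicle-only wells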
# CYP2C9 inhib: inhibitors of human CYP2C9; 96,000 tested, 20% active; inhibition, % at 5 µM; AID 777; CYP2C9 Supersomes, luciferin-H conversion, luminescence;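 active means blocking of liver enzyme CYP2C9 beyond about 50% at 5 µM, limit read from the data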
# * = called active by the depositor; x = no result given.
SMILES,PLAP activator,CYP2C19 inhib,CYP2C9 act,CYP2C19 activ,CYP2C9 inhib
Cc1ccccc1N1C(=O)CC(Sc2nnc(-c3ccccc3)o2)C1=O (configuration not stated),1,41.0,0.6,0.6,35.7
O=C1C=C(c2ccc(Cl)cc2)OC2(CCCC2)O1,0.9,24.1,0.6,0.8,36.1
COc1cc2c(cc1OC)CN(Cc1ccc(C)s1)CC2,1.6,86.4*,0.7,0.1,33.2
O=C(CC1Sc2ncnn2C1=O)Nc1ccc(Br)cc1 (configuration not stated),1.2,75.5*,0.8,0.2,20.1
Cc1nn(CC(=O)NCc2cccc3ccccc23)c(=O)c2ccccc12,0.8,-1.0,2.2*,1,-115.4
CCc1nnc(NC(=O)[C@@H](NC(=O)c2cccc(S(=O)(=O)N(CC)CC)c2)C(C)C)s1,1.7,79.1*,0.3,0.2,72.2*
Cn1c(=O)n(CC(=O)NCc2cccnc2)c2ccccc21,0.8,-5.0,1.1,1.1,-10.1
Cc1ccc(S(=O)(=O)N2CCOCC2)cc1C(=O)Nc1ccccn1,1,1.1,0.9,1,5.4
Cc1cc(C)nc(/N=C2\NC(=O)CC(C(=O)O)N2c2ccc(Cl)cc2)n1 (configuration not stated),1.2,-6.7,1,1.1,-3.7
CC(=O)Nc1ccc(NC(=O)CSc2nccn2Cc2ccccc2)cc1,1.1,17.3,0.9,0.8,12.4
O=C(Nc1ccc2c(c1)OCO2)c1nn(-c2ccccc2)c(=O)c2ccccc12,0.8,2.6,0.8,1,16.0
COc1ccc(C2C(C(=O)Nc3cccnc3)=C(C)Nc3nc(-c4cccs4)nn32)cc1OC (configuration not stated),1.4,10.1,0.5,0.9,48.3
CCOC(=O)CSC1=NC(=O)/C(=C\c2ccc(Cl)cc2)S1,1,48.1,0.6,0.5,38.3
COc1cc(-c2noc(CCCC(=O)NCc3ccccc3)n2)cc(OC)c1OC,1.8,15.2,1,0.8,-2.7
COc1ccc(N2C(=O)CCC2(C#N)c2ccc(Br)cc2)cc1 (configuration not stated),1.4,57.2*,0.9,0.4,8.9
CCCCc1ccc(NC(=O)c2c(C)noc2C)cc1,2*,9.5,0.8,0.9,16.9
COc1ccccc1-c1cc(C(=O)N/N=C/C=C/c2ccccc2[N+](=O)[O-])c2ccccc2n1,1.7,21.1,0.3,0.8,66.4*
O=C(COC(=O)C1(c2ccccc2F)CCCC1)N1CCOCC1,1.4,4.6,1.3,1,-28.6
CCc1nc(SCC(=O)NCCc2ccccc2)n[nH]1,1.4,56.1*,1,0.4,-0.6
COc1cccc2c(=O)c(C(=O)O)c[nH]c12,1.1,-17.1,0.7,1.2,33.2
Cc1nn(CC2CCCCC2)c(N)c1-c1ccccc1,0.9,98.3*,0.1,0,91.7*
Cn1c(C(=O)Nc2ccccc2)cc2sccc21,1,17.5,0.8,0.8,17.1
O=C(c1cnsn1)N1CCN(c2ccccn2)CC1,0.8,27.4,1.7,0.7,-65.3
Cc1cc(N2CCN(c3nnnn3-c3ccccc3)CC2)n2ncnc2n1,0.8,65.6*,0.7,0.3,30.7
CCOc1ccc(C2N(c3ccc(F)cc3)C(=O)C3CCCN32)cc1OC (configuration not stated),1.7,65.9*,0.6,0.3,40.3
SMILES,PLAP activator,CYP2C19 inhib,CYP2C9 act,CYP2C19 activ,CYP2C9 inhib
O=C(CSc1n[nH]c(-c2ccccc2)n1)Nc1ncc(Br)cc1Br,1.4,86.8*,0.1,0.1,88.0*
COc1ccc2c(c1)NC(=O)CC(c1ccccc1)=N2,1,74.7*,0.5,0.3,49.1
Cc1ccc(OCCCn2c(=O)sc3ccccc32)cc1,0.9,31.9,0.9,0.7,6.5
CCN(CC)CCN(CC)Cc1ccccc1Br,1.4,4.9,1,1,-4.1
CCOC(=O)Cc1c(C)c2c(C)nn(-c3ccccc3)c2oc1=O,0.9,10.9,0.7,0.9,34.7
COc1ccc(-c2cc(C(F)(F)F)c3c(=O)n(-c4ccccc4)[nH]c3n2)cc1,1.2,-4.9,0.4,1,62.7*
O=S(=O)(c1ccc(F)c2ccccc12)N1CCCCC1,1.1,21.4,4.7*,0.8,-366.6
COC(=O)CSc1nnc(-c2ccccc2O)n1-c1ccc(C)cc1,1.7,56.8*,0.6,0.4,37.2
c1csc(-c2nc3nc4ccccc4nc3n2Cc2ccc3c(c2)OCO3)c1,1.5,90.1*,0,0.1,96.3*
c1ccc(-c2noc(C34CC5CC(CC(C5)C3)C4)n2)nc1,1.1,-9.4,1,1.1,-0.4
COc1cccc(C2CC(c3c(-c4ccccc4)c4cc(Cl)ccc4[nH]c3=O)=NN2S(C)(=O)=O)c1OC (configuration not stated),1.7,24.5,0.5,0.8,50.6*
O=C(OCCN1C(=O)c2ccccc2C1=O)c1cccs1,1.2,45.9,0.7,0.5,28.3
COc1ccc(S(=O)(=O)N2CC(C(=O)O)Oc3ccc(CC(=O)O)cc32)cc1 (configuration not stated),1,10.1,1,0.9,2.1
O=C(Nc1cccc(C(F)(F)F)c1)C1CCCCC1,0.7,86.8*,0.3,0.1,68.7*
COc1ccc(CCNC(=O)Cc2nn(C)c(=O)c3ccccc23)cc1OC,1,-20.7,1.1,1.2,-9.1
CCn1cc(C(=O)NCCCN2CCC(C)CC2)c(=O)c2cc(S(=O)(=O)N3CCCC3)ccc21,1.7,-4.9,0.9,1,14.3
COc1ccc(C(=O)CC(Nc2ccc([N+](=O)[O-])cc2)c2ccc(OC)cc2)cc1 (configuration not stated),1.1,43.3,0.3,0.6,68.2*
O=C(CCn1nc(-c2ccccc2)ccc1=O)N1CCN(c2ccccn2)CC1,1.3,13.1,0.9,0.9,9.6
O=C(CCCSc1nnnn1-c1cccc2ccccc12)c1ccc(F)cc1,1,20.3,2.4*,0.8,-142.0
O=C(COc1ccc(Cl)cc1)N1CCN(c2ccc([N+](=O)[O-])c(N3CCCCC3)c2)CC1,1.2,98.3*,0.4,0,60.7*
CC1CN(C(=O)c2ccccc2)OC(c2ccc3c(c2)OCO3)O1 (configuration not stated),1.2,13.4,0.7,0.9,29.8
COc1ccccc1NC(=O)c1ccc(NC(=O)CSc2nnnn2C)cc1,0.9,24.6,0.9,0.8,5.7
Cc1ccc(C(=O)OCC(=O)N2CCc3ccccc32)cc1,1.1,9.9,1,0.9,2.5
CCOC(=O)c1nnn(-c2nonc2N)c1COc1cc(C)c(Cl)c(C)c1,0.9,-8.0,1,1.1,3.4
CSc1ccc(NC(=O)NCCN2CCc3ccccc3C2)cc1,1.2,34.1,0.8,0.7,15.2
CSc1nc2nc(-c3ccccc3)cc(C(F)(F)F)n2n1,1,14.6,0.7,0.9,31.0
Cc1ccccc1OCCN1C(=O)c2ccccc2C1=O,1,34.3,1.5,0.7,-46.1
COc1ccc(CNC(=O)C2CCN(S(=O)(=O)c3cc(OC)ccc3OC)CC2)cc1,1.1,64.9*,1.9,0.4,-86.8
COc1ccc(Cl)cc1C(=O)CSc1nnnn1C1CCCC1,1.5,75.8*,0.9,0.2,6.0
CCCn1c(-c2ccc(OC)cc2)nc2ccccc21,0.8,10.6,0.9,0.9,9.5
